Laboratory results reported in ChEMBL document CHEMBL4513141, “CO-ADD screening of NIH (USA) - Clinical Collection” (2021).
Potency and affinity values are given separately.

Legend:
Staphylococcus aureus = settings: Concentration 20 uM; ASSAY_TEST Inhibition of Bacterial Growth; detection method Absorption (OD600); MEDIA CAMHB; plate type 384well; NBS; CORNING #3640; time 18 hr
Escherichia coli = settings: Concentration 20 uM; ASSAY_TEST Inhibition of Bacterial Growth; detection method Absorption (OD600); MEDIA CAMHB; plate type 384well; NBS; CORNING #3640; time 18 hr

SMILES | Inhibition (Staphylococcus aureus) [%] | Inhibition (Escherichia coli) [%]
CC1=C(CC(=O)O)c2cc(F)ccc2/C1=C\c1ccc([S+](C)[O-])cc1 (configuration not stated) | 2.19 | 3.68
Sc1ncnc2nc[nH]c12 [MERCAPTOPURINE ANHYDROUS] | 22.75 | 6.85
NC(Cc1cc(I)c(Oc2ccc(O)c(I)c2)c(I)c1)C(=O)O (configuration not stated) [RATHYRONINE] | 11.14 | 4.17
O=C([O-])c1cc(=O)c2c(OCC(O)COc3cccc4oc(C(=O)[O-])cc(=O)c34)cccc2o1.[Na+].[Na+] [CROMOLYN SODIUM] | 9.1 | -1.24
CC1(C)C[C@@H]1C(=O)N/C(=C\CCCCSC[C@H](N)C(=O)O)C(=O)[O-].[Na+] [CILASTATIN SODIUM] | -4.51 | -0.62
CCCCNC(=O)NS(=O)(=O)c1ccc(C)cc1 [TOLBUTAMIDE] | 4.92 | 0.97
COc1cc([C@@H]2c3cc4c(cc3[C@@H](O[C@@H]3O[C@@H]5CO[C@@H](C)O[C@H]5[C@H](O)[C@H]3O)[C@H]3COC(=O)[C@H]23)OCO4)cc(OC)c1O [ETOPOSIDE] | 14.84 | -0.07
O=C(NCCO[N+](=O)[O-])c1cccnc1 [NICORANDIL] | 13.24 | 8.35
CSc1nc2cc(Cl)c(Oc3cccc(Cl)c3Cl)cc2[nH]1 [TRICLABENDAZOLE] | 7.06 | -5.3
CN1CCN(CC/C=C2/c3ccccc3Sc3ccc(S(=O)(=O)N(C)C)cc32)CC1 [THIOTHIXENE] | 8.53 | 3.6
CC(Cc1ccccc1)(NC(=O)CN)c1ccccc1.Cl (configuration not stated) [REMACEMIDE HYDROCHLORIDE] | 12.25 | -0.35
